In PubChem BioAssay AID720511 (Broad Institute, 2013):
Out of some 350,000 compounds screened, about 1,300 (0.37%) were called active.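 Rule for the calls: active = mean added fluorescence quench of at least 8% versus neutral control, with both replicates also reaching 8%; inconclusive = only one of the mean or replicate conditions met; inactive = mean below 8% and not both replicates reaching 8%.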 This excerpt belongs to a sample that is enriched for actives.

Assay: F508del CFTR correction, initial screen, CFBE line, single point (AID 720511);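 note: cells transiently co-express mutant CFTR-F508del with the halide-sensitive YFP; corrector assay measuring rescue of mutant channel to the surface after 24 h compound exposure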
Conditions: CFBE cells, YFP halide quenching, at 7.58 µM, stronger effect = higher value, % fluorescence drop versus neutral controls, stimulated with forskolin plus potentiator P3

SMILES | activity (quench increase)
C[C@H](CO)N1C[C@H](C)[C@@H](CN(C)C(=O)NC2CCCCC2)Oc2c(NC(=O)Nc3ccc(F)cc3)cccc2C1=O | 3.54% (inactive)
CCCNC(=O)Nc1ccc2c(c1)C(=O)N(C)C[C@H](OC)[C@H](C)CN(Cc1cccnc1)[C@@H](C)CO2 | -2.17% (inactive)
COc1cc(OC)cc(C(=O)N[C@H](C(=O)Nc2nc3ccccc3[nH]2)C(C)C)c1 | 13.5% (active)
Cc1ccc(S(=O)(=O)N2C[C@H](O)COC[C@H]3O[C@H](CC(=O)N[C@H]4CCN(Cc5ccccc5)C4)CC[C@@H]32)cc1 | 0.736% (inactive)
CCCC#Cc1ccc2c(c1)O[C@@H](CN(C)CC1CC1)[C@@H](C)CN([C@H](C)CO)S2(=O)=O | 2.53% (inactive)
C/C(=N\Nc1ccc(Cl)nn1)c1ccccc1O | -2.03% (inactive)
CCC(=O)N(C)C[C@H]1Oc2cc(C#CC3CC3)ccc2S(=O)(=O)N([C@@H](C)CO)C[C@@H]1C | -0.535% (inactive)
C[C@H](CO)N1C[C@H](C)[C@H](CN(C)C(=O)Nc2ccccc2)Oc2ccc(NC(=O)C3CC3)cc2CC1=O | 1.47% (inactive)
O=C1CN(S(=O)(=O)Cc2ccccc2)C[C@@H]2[C@@H](c3ccc(C#Cc4cccc(F)c4)cc3)[C@@H](CO)N12 | 9.07% (active)
Cc1ccc(NC(=O)CN(C)CC(=O)Nc2cccc(F)c2)cc1[N+](=O)[O-] | 1.68% (inactive)
CCCNC(=O)[C@@H]1[C@@H](CO)[C@@H]2Cn3c(ccc(C4=CCCCC4)c3=O)[C@H]1N2CCC | 0.001% (inactive)
CN(CC(=O)Nc1ccccc1Cl)C(=O)COc1cccc2c1OC(C)(C)C2 | -5.27% (inactive)
CN1C(=O)c2cc(NC(=O)Nc3ccccc3Cl)ccc2OC[C@H]2O[C@@H](CC(=O)O)CC[C@H]21 | 2.42% (inactive)
O=S(=O)(NCc1ccc(Cl)cc1Cl)c1cccs1 | 0.403% (inactive)
N#C[C@@H]1[C@@H](c2ccccc2)[C@H](CO)N1C(=O)c1cc(Cl)cc(Cl)c1 | -2.95% (inactive)
CCOC(=O)Cc1ncccc1C(=O)Nc1ccc(OC(F)(F)F)cc1 | -3.45% (inactive)
COc1ccccc1-c1cc(NC(C)=O)c2ncc(-c3ccc(F)cc3)n2c1 | 3.05% (inactive)
CCCNC(=O)[C@@H]1[C@@H](CO)[C@@H]2Cn3c(cccc3=O)[C@H]1N2C(=O)Nc1cc(F)ccc1F | -0.221% (inactive)
C[C@@H](O)C#Cc1ccc([C@@H]2[C@H]3CN(S(=O)(=O)c4ccccc4)CCCCN3[C@H]2CO)cc1 | 1.07% (inactive)

SMILES | activity (quench increase)
COCC(=O)Nc1ccc2c(c1)OC[C@@H](C)N(CCc1ccccc1)C[C@H](C)[C@@H](OC)CN(C)C2=O | -4.64% (inactive)
COc1cc(C#Cc2ccc3cc(CCCO)oc(=O)c3c2)cc(OC)c1 | 9.06% (active)
O=C(C1CC1)N1CC(=O)N2[C@H](CO)[C@@H](c3ccc(-c4ccccc4F)cc3)[C@@H]2C1 | 11.5% (active)
COc1ccc(NC(=O)C2(C)Cc3c(-c4cccc(NC(C)=O)c4)ccnc3O2)cc1OC (stereo unspecified) | -0.498% (inactive)
CO[C@@H]1CC[C@@H]2CCOc3c(C#N)cccc3C(=O)N(C)C[C@H](C)C(=O)N(C)C[C@H]1O2 | 1.86% (inactive)
C[C@@H]1CN([C@H](C)CO)C(=O)c2cc(NS(=O)(=O)c3ccc(Cl)cc3)ccc2O[C@@H]1CN(C)CC1CCCCC1 | -0.515% (inactive)
CCCNC(=O)N1CC2(CN(C(=O)c3cnccn3)C2)c2c([nH]c3cc(OC)ccc23)[C@@H]1CO | -0.147% (inactive)
CC(=O)N(C)C[C@H]1Oc2ncc(C#Cc3ccccn3)cc2C(=O)N([C@H](C)CO)C[C@@H]1C | 0.118% (inactive)
COc1ccc2c3c(n(C)c2c1)[C@@H](CO)N(Cc1ccncc1)CC31CN(C(=O)Nc2cccc(F)c2)C1 | -1.9% (inactive)
CCS(=O)(=O)N1CC(=O)N2[C@H](CO)[C@@H](c3ccc(C#Cc4cccc(F)c4)cc3)[C@@H]2C1 | 7.13% (inactive)
CCc1cc(-c2nnn(CCC3COCCO3)c2CC)ccc1-c1cn(Cc2ccc3ccccc3c2)nn1 (stereo unspecified) | 8.99% (active)
CC(C)CC#Cc1cnc2c(c1)C(=O)N([C@@H](C)CO)C[C@H](C)[C@@H](CN(C)S(=O)(=O)c1cn(C)cn1)O2 | 3.77% (inactive)
Cc1ccc(S(=O)(=O)Nc2ccc3c(c2)C(=O)N([C@@H](C)CO)C[C@@H](C)[C@H](CN(C)Cc2ccc(C(=O)O)cc2)O3)cc1 | 5.34% (inactive)
O=C(NCCC1CCCCN1S(=O)(=O)c1ccc(F)cc1)C(=O)NC1CC1 (stereo unspecified) | 3.1% (inactive)
NC(=O)CC(NC(=O)Cc1cccc2ccccc12)c1ccc(NCc2cc(F)ccc2F)c([N+](=O)[O-])c1 (stereo unspecified) | 0.166% (inactive)
O=C(C1CCCC1)N1CC(=O)N2[C@H](C1)[C@@H](c1ccc(-c3ccccc3F)cc1)[C@@H]2CO | -2.35% (inactive)
NS(=O)(=O)c1ccc(NC(=S)Nc2ccc(Br)c(Cl)c2)cc1 | 1.17% (inactive)
COc1ccc(C#Cc2ccc3c(c2)O[C@@H](CN(C)C(=O)Nc2cccc(OC)c2)[C@H](C)CN([C@H](C)CO)S3(=O)=O)cc1 | 9.4% (active)
CNC[C@H]1Oc2ccc(NC(=O)Nc3ccc(F)cc3)cc2C(=O)N([C@@H](C)CO)C[C@@H]1C | 2.71% (inactive)

SMILES | activity (quench increase)
COc1ccccc1-n1c(CNC(=O)c2ccccc2)nnc1SCC(=O)Nc1nnc(C)s1 | 2.1% (inactive)
O=C(Nc1ccc(OC(F)(F)F)cc1)c1ccc2c(c1)no[n+]2[O-] | 14.5% (active)
COc1cc(OC)cc(C(=O)NC(C(=O)N2CCC2)C(C)C)c1 (stereo unspecified) | 1.12% (inactive)
O=C(Cn1c(NCCO)nc2ccccc21)c1ccc(Cl)cc1Cl | 1.26% (inactive)
CNC(=O)C[C@@H]1CC[C@@H]2[C@@H](COc3ccc(NC(=O)c4ccc5c(c4)OCO5)cc3C(=O)N2C)O1 | 0.442% (inactive)
Cc1cc(C)c(/C=C2\C(=O)Nc3ccccc32)[nH]1 | 10.3% (active)
C[C@H]1CN([C@@H](C)CO)S(=O)(=O)c2ccc(C3=CCCCC3)cc2O[C@@H]1CN(C)Cc1ccccc1 | -0.755% (inactive)
CCOc1c2ccc(C(=O)NCc3ccc(OC(F)(F)F)cc3)cc2nn1C | 0.909% (inactive)
COCC(=O)Nc1ccc2c(c1)OC[C@@H](C)N(C(=O)c1ccncc1)C[C@@H](C)[C@@H](OC)CN(C)C2=O | -2.81% (inactive)
C[C@@H]1CN([C@@H](C)CO)C(=O)c2cc(NS(C)(=O)=O)ccc2O[C@@H]1CN(C)C | 0.661% (inactive)
COCC(=O)N(C)C[C@@H]1Oc2ncc(C#C[C@H](C)O)cc2C(=O)N([C@@H](C)CO)C[C@@H]1C | 1.42% (inactive)
COc1ccc(N2CCN(S(=O)(=O)c3ccc4c(c3)NC(=O)C(C)C(=O)N4)CC2)cc1 (stereo unspecified) | 0.269% (inactive)
O=C(C[C@H]1C=C[C@@H](NC(=O)NC2CCCCC2)[C@@H](CO)O1)NCc1ccc(Cl)cc1 | 0.0755% (inactive)
C/C=C/c1ccc2c(c1)O[C@H](CN(C)C(=O)Nc1ccccc1)[C@H](C)CN([C@@H](C)CO)S2(=O)=O | -0.894% (inactive)
Cc1ccc(S(=O)(=O)Nc2ccc3c(c2)C(=O)N([C@H](C)CO)C[C@@H](C)[C@H](CN(C)C(=O)Nc2ccc(C(F)(F)F)cc2)OCCCC[C@H](C)O3)cc1 | -0.228% (inactive)
CCOc1ccc(NC(=O)c2ccc(NC(=O)CN3C(=O)C(=O)N(CC(C)C)C3=O)cc2)cc1 | 9.37% (active)
O=C(COC(=O)c1ccc(F)cc1)NCC1COc2ccccc2O1 (stereo unspecified) | -0.696% (inactive)
CC1(C(=O)NCc2ccco2)Cc2c(-c3ccc4c(c3)OCO4)ccnc2O1 (stereo unspecified) | 8.09% (active)
